Assay [1] in a line: NCI Yeast Anticancer Drug Screen. Data for the rad50 strain (AID 155).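 Note: 0% = growth of vehicle-only cultures of the same strain.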 The conditions noted are these: S. cerevisiae rad50 strain growth inhibition; at 50.0 µM; active compounds read high. The method, boiled down:
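A DNA repair-deficient yeast mutant serves as the test organism; compound-induced growth inhibition is calculated against vehicle-treated cells.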

Assay [2] in a line: NCI Yeast Anticancer Drug Screen. Data for the mec2-1 strain (AID 157). The note with it: S. cerevisiae mec2-1 strain, at 50.0 µM, active compounds read high. An outline of the steps: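 Growth inhibition is read against vehicle-treated controls after compound exposure of the mec2-1 yeast strain, which is defective in DNA damage repair or cell cycle control.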
Assay [3] in a line: NCI Yeast Anticancer Drug Screen. Data for the sgs1 mgt1 strain (AID 161).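 Note: 0% = growth of cultures given vehicle only.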 The conditions noted are these: S. cerevisiae sgs1 mgt1 strain, at 50.0 µM, active compounds read high. An outline of the steps: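 Growth of a repair-deficient yeast mutant was monitored after compound treatment and expressed as inhibition relative to vehicle-treated cultures.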
A short description of assay [4]: NCI Yeast Anticancer Drug Screen. Data for the cln2 rad14 strain (AID 165).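 Note: 0% = growth equal to vehicle treated cultures.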 The conditions noted are these: S. cerevisiae cln2 rad14 strain, at 50.0 µM, active compounds read high. The method, boiled down:
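Growth inhibition, relative to vehicle-treated controls, is the read-out. The test organism is a yeast strain with defined genetic alterations, cln2 rad14.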

Assay [5] can be described thus: NCI Yeast Anticancer Drug Screen. Data for the bub3 strain (AID 167). The conditions noted are these: S. cerevisiae bub3 mutant strain, at 50.0 µM, active compounds read high. The method, boiled down:
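Inhibition values come from growth of compound-treated mutant yeast normalised to vehicle-treated controls.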

Assay [6] can be described thus: NCI Yeast Anticancer Drug Screen. Data for the mlh1 rad18 strain (AID 175). The conditions noted are these: S. cerevisiae mlh1 rad18 strain growth inhibition; at 50.0 µM; active compounds read high. The method, boiled down: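 Cells of a genetically altered yeast strain, deficient in DNA damage repair, were treated with compound. Their growth was then compared with that of vehicle-treated cultures to give inhibition.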

Molecules are shown by their SMILES. About 79,000 compounds went through this panel and 15% of them were active in at least one assay; those are over-represented in the sample as a whole. Values without a mark were called inactive. Activity calls are given as the source filed them. Cut-off read from the data, not from the text of the source: active = growth inhibition above about 70%; inactive = the rest.

Consider `Cc1ccc(N(C)S(=O)(=O)c2ccc([N+](=O)[O-])cc2)cc1`, for which the growth inhibition in assay [1] was 8.4%; in assay [2], -2.65%; in assay [3] it was 29.1%; in assay [4], 21.1%; in assay [5], 42.1%; in assay [6] it was 26.2%.
As to `CN(C(=O)CCC1OCCO1)c1cc([N+](=O)[O-])ccc1OCc1ccccc1`, the growth inhibition in assay [1] was 22.1%; in assay [2], -1.05%; in assay [3] it was 1.5%; in assay [4], 9.8%; in assay [5] it was 2%; in assay [6] it was 15.2%.
As for `O=[N+]([O-])c1ccc(OS(=O)(=O)c2ccccc2)cc1`, the growth inhibition in assay [1] is -3.25%; in assay [2], 7.9%; in assay [3] it was -5.35%; in assay [4] it was -3.95%; in assay [5], 4.05%; in assay [6] it was 9.65%.
Turning to `CCCCCC(O)(CCCC)CCCC`, the growth inhibition in assay [1] was -0.45%; in assay [2] it was -5.6%; in assay [3], -14.3%; in assay [4] it was -12.6%; in assay [5] it was -0.55%; in assay [6], -1.15%.
Take `O=S(=O)(c1cccc(C(F)(F)F)c1)N(CCCCN(S(=O)(=O)c1cccc(C(F)(F)F)c1)S(=O)(=O)c1cccc(C(F)(F)F)c1)S(=O)(=O)c1cccc(C(F)(F)F)c1`: the growth inhibition in assay [1] was -13.8%; in assay [2], -11.6%; in assay [3] it was -20.7%; in assay [4] it was -20.2%; in assay [5] it was -19.2%; in assay [6] it was -6.6%.
On to `CCCCCCCC/C=C\CCCCCCCC(=O)OCCN(CCOC(=O)CCCCCCC/C=C/CCCCCCCC)C(=O)COC(=O)CCCCCCC/C=C\CCCCCCCC`, for which the growth inhibition is -9.3% in assay [1]; -11.8% in assay [2]; -24.4% in assay [3]; -7.6% in assay [4]; -7.35% in assay [5]; 10.7% in assay [6].
Regarding `CN(C)c1ccc(S(=O)(=O)c2ccc(N(C)C)c([N+](=O)[O-])c2)cc1[N+](=O)[O-]`, the growth inhibition in assay [1] is 24%; in assay [2] it was -9.65%; in assay [3], -9.8%; in assay [4], 0.45%; in assay [5], 3.65%; in assay [6], -30.9%.
Take `CCOC(=O)C(F)C(C)=O` (centres undefined): the growth inhibition was 92% (active) in assay [1]; 94.5% (active) in assay [2]; 56.2% in assay [3]; 97.4% (active) in assay [4]; 99.5% (active) in assay [5]; 91.8% (active) in assay [6].
In the case of `O=C(OCc1ccccc1C1CSCSC1)c1cc(C(=O)OCc2ccccc2C2CSCSC2)c(C(=O)OCc2ccccc2C2CSCSC2)cc1C(=O)OCc1ccccc1C1CSCSC1`, the growth inhibition in assay [1] is 5.3%; in assay [2], -17.7%; in assay [3], -10.6%; in assay [4], 1.65%; in assay [5] it was 6.1%; in assay [6] it was -8.8%.
`O=C(O)CCCCCCCCC(=O)O`: the growth inhibition was -7.55% in assay [1]; -39% in assay [2]; 7.9% in assay [3]; -12.6% in assay [4]; -23.8% in assay [5]; -17.6% in assay [6].
Consider `O/C=C(\Cl)CCl`, for which the growth inhibition in assay [1] is 17.2%; in assay [2], -7.15%; in assay [3] it was 12.4%; in assay [4], 11.9%; in assay [5] it was 5.1%; in assay [6], 16.2%.
`C[C@H](N)[C@@H](O)/C=C/c1ccccc1`: the growth inhibition in assay [1] was 8%; in assay [2] it was -16.9%; in assay [3], -0.05%; in assay [4], -4.7%; in assay [5], -9.7%; in assay [6], -8.7%.
Consider `O=C(Nc1ccccc1)c1ccccc1C(O)(c1ccccc1)c1ccc(Cl)cc1` (centres undefined), for which the growth inhibition in assay [1] is 84.7% (active); in assay [2], 14%; in assay [3], 77% (active); in assay [4], 11.1%; in assay [5], 52%; in assay [6] it was 56.3%.
In the case of `Cc1ccc(C)c(N2C(=O)C(=O)C(c3nc4ccccc4o3)/C(=N/N)C2=O)c1` (centres undefined), the growth inhibition was -18.8% in assay [1]; 34% in assay [2]; 14.2% in assay [3]; -17% in assay [4]; 5.25% in assay [5]; -17.8% in assay [6].
In the case of `O=[N+]([O-])c1ccc(Oc2c3ccccc3nc3ccccc23)cc1`, the growth inhibition is 11.3% in assay [1]; -3.7% in assay [2]; 19.6% in assay [3]; -1.8% in assay [4]; -1.4% in assay [5]; 14.4% in assay [6].
`O=[N+]([O-])c1ccc2c(N3CCC(CCCC4CCN(c5ncnc6cc([N+](=O)[O-])ccc56)CC4)CC3)ncnc2c1`: the growth inhibition in assay [1] is 2.55%; in assay [2], -16.7%; in assay [3] it was 39%; in assay [4] it was 19.2%; in assay [5], -10.8%; in assay [6], -2.9%.
Turning to `Cc1ccc(-c2n[nH]c(CC#N)n2)cc1`, the growth inhibition was 5.55% in assay [1]; 1.6% in assay [2]; -4.6% in assay [3]; -12.7% in assay [4]; -1.55% in assay [5]; 18.7% in assay [6].
As for `CCOC(=O)c1cn(CC)c2ccc3ccsc3c2c1=O`, the growth inhibition in assay [1] is -18.2%; in assay [2], -40.4%; in assay [3], -15.5%; in assay [4] it was 10.2%; in assay [5], -9.4%; in assay [6] it was -30.9%.
Regarding `NC(=O)C1CC2CC(Cl)C1C2` (centres undefined), the growth inhibition is -0.5% in assay [1]; -0.1% in assay [2]; -18.1% in assay [3]; -45% in assay [4]; 9.65% in assay [5]; -22.1% in assay [6].

The values are drawn from PubChem BioAssay (NCI).
